This is part of a sample that, as a whole, favours compounds with a hit. Of some 83,000 tested, about 20% had one in any assay.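 Note: values are percent growth. 100 is the growth of untreated cells, values between 100 and 0 indicate rising inhibition; between -100 and 0 indicates cell death.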 Calls of active or inactive are those of the source. How the source made its calls: active means growth percent below 10; inactive means the rest.
How the values were obtained:
Assay in all cases: NCI-60 one-dose screen, 48 h (100 = growth as untreated, 0 = no growth, -100 = all killed)
Details in all cases: 10 µM unless noted
[1] = test system: NCI-H23 lung
[2] = test system: NCI-H226 lung
[3] = test system: NCI-H322M lung
[4] = test system: HOP-62 NSCLC
[5] = test system: NCI-H460 lung
[6] = test system: HOP-92 NSCLC
[7] = test system: A549/ATCC NSCLC
[8] = test system: 786-0 renal
[9] = test system: COLO 205 colon
[10] = test system: DU-145 prostate
[11] = test system: K-562 leukemia
[12] = test system: MALME-3M melanoma
[13] = test system: MDA-MB-231 breast
[14] = test system: RXF 393 renal
[15] = test system: SF-268 CNS
[16] = test system: SF-295 CNS
[17] = test system: SF-539 CNS
[18] = test system: UACC-257 melanoma
[19] = test system: M14 melanoma
[20] = test system: NCI-H522 lung

Measured: growth

COc1cccc(CNc2ncnc3c2ncn3C2OC(CO)C(O)C2O)c1O (stereo not given)
active: [1] 7.98% | [4] 1.76% | [6] -32.7% | [8] 7.21% | [10] 0.439% | [11] 6.7% | [12] -1.1% | [13] -46% | [14] -13.3% | [16] -24.5% | [17] -3.39%
inactive: [2] 31.6% | [3] 11.3% | [5] 45.7% | [7] 23.9% | [9] 24.6% | [15] 22.8% | [18] 37.6% | [19] 18.5%

Cn1cc(-c2csc(-c3c[nH]c4ccc(Br)cc34)n2)c2cnccc21
active: [1] -64.2% | [2] -55.7% | [3] -44.5% | [4] -66.7% | [5] -82.4% | [6] -86.2% | [20] -66.8% | [8] -90.5% | [9] -72.9% | [10] -91.7% | [11] -53.8% | [12] -88.7% | [13] -81.4% | [14] -94.9% | [15] -75.5% | [16] -86.6% | [17] -96.4% | [18] -50.2% | [19] -81.7%

CCCCCCCCCCCCCCCC(N)c1ccccc1 (stereo not given)
active: [1] -24.4% | [4] -33.9% | [5] -66.8% | [8] 1.55% | [9] -57.8% | [10] -62.9% | [11] 0.445% | [13] -71.9% | [14] -89.4% | [15] -38.9% | [16] -49.5% | [19] 3.85%
inactive: [2] 87.6% | [3] 92.9% | [6] 31.4% | [7] 31.9% | [12] 79.5% | [17] 88.4% | [18] 82.6%

O=c1oc2ccc([N+](=O)[O-])cc2cc1Br
inactive: [1] 107% | [2] 98.4% | [3] 108% | [4] 104% | [5] 107% | [6] 83.7% | [20] 97.9% | [8] 112% | [9] 105% | [10] 109% | [11] 102% | [12] 107% | [13] 109% | [14] 108% | [15] 103% | [16] 98.8% | [17] 82.2% | [18] 104% | [19] 104%

CCNC(=O)c1[nH]cc(-c2ccccc2)c1-c1cc(OC)c2c(c1OC)OCO2
inactive: [1] 93.8% | [2] 86.9% | [3] 93.7% | [4] 91.8% | [5] 108% | [6] 83.9% | [20] 93.4% | [8] 101% | [9] 111% | [10] 112% | [11] 94% | [12] 110% | [13] 97.2% | [14] 102% | [15] 97.6% | [16] 100% | [17] 102% | [18] 102% | [19] 95.8%

CC1=C(CCC(C)N(C)Cc2ccc(OCCCN3CCCC3)cc2)C(C)(C)CCC1 (stereo not given)
active: [5] 5.81% | [9] -78.8% | [11] -22.2% | [12] -89.4% | [13] -43.6% | [14] -37.5% | [16] -4.45% | [17] -79% | [18] -74.3% | [19] -77.2%
inactive: [1] 64% | [2] 85.5% | [3] 55.5% | [4] 36.6% | [6] 27.3% | [7] 37.8% | [8] 17.3% | [10] 65.3% | [15] 48.2%

Clc1ccc(Nc2nnc(COc3ccccc3)c3ccccc23)cc1
active: [1] 4.18% | [2] 1.78% | [5] 3.1% | [6] -28% | [20] -17.4% | [8] 5.25% | [9] -5.75% | [11] 2.77% | [12] -13.5% | [14] -5.93% | [16] -1.11% | [17] 8.42% | [18] -24.9% | [19] -9.99%
inactive: [3] 21.2% | [4] 13.1% | [10] 10.4% | [13] 11.4% | [15] 13.2%

CCNc1cc(-c2cccc(OC(F)(F)F)c2)nc2ccc(N3CCCC3)cc12
active: [1] 7.13% | [4] -10.1% | [5] 1.03% | [6] -6.27% | [8] -18.4% | [9] -65.9% | [11] 4.34% | [12] -32.2% | [19] 7.92%
inactive: [2] 37.3% | [3] 22.1% | [7] 10.3% | [10] 28.6% | [13] 15.3% | [14] 33.7% | [15] 48.8% | [16] 23.6% | [17] 48.9% | [18] 11.1%

C=CCc1c(O)c(C(=O)/C=C/c2ccc(Cl)cc2)c(OC)c2ccoc12
inactive: [1] 57.1% | [2] 28.7% | [3] 75.8% | [4] 85.4% | [5] 49.8% | [6] 48.6% | [20] 35.7% | [8] 78% | [9] 73.7% | [10] 78.5% | [11] 47.2% | [12] 34.6% | [13] 49.4% | [14] 21.9% | [15] 53.8% | [16] 33.1% | [17] 50.7% | [18] 39.4% | [19] 58.3%

CCOC(=O)C1=C(NC)OCC1=O
inactive: [1] 99.9% | [2] 96.3% | [3] 100% | [4] 100% | [5] 101% | [6] 83.5% | [7] 90.9% | [8] 106% | [9] 112% | [10] 110% | [11] 99% | [12] 113% | [13] 107% | [14] 100% | [15] 98.6% | [16] 106% | [17] 104% | [18] 92.5% | [19] 102%

O=C1Nc2ccccc2/C1=C\c1nc(-c2ccccc2F)n2ccccc12
inactive: [1] 33.2% | [3] 26% | [6] 40.4% | [9] 72.8% | [11] 74.1% | [12] 34.4% | [15] 24.7% | [16] 38.1% | [18] 45.7% | [19] 53.4%
active: [2] -1.5% | [4] -1.47% | [5] -20.4% | [20] -23% | [8] -34.5% | [10] -26.7% | [13] 8.66% | [14] -42.7% | [17] -1.95%

Clc1ccc2c(c1)N(c1ncnc3ccc(-c4cnc5[nH]ncc5c4)cc13)CC2
inactive: [1] 52.5% | [2] 24.4% | [3] 11.8% | [4] 24.4% | [5] 20.1% | [8] 18.1% | [9] 31.1% | [10] 22.4% | [11] 51.1% | [12] 40.2% | [13] 27.3% | [15] 35.1% | [16] 23.1% | [17] 24.9% | [18] 44.3% | [19] 43.4%
active: [6] -1.84% | [7] 6.23% | [14] -10.5%

O=C1CNC(c2ccccc2)C(c2ccccc2)N1 (stereo not given)
inactive: [1] 85.2% | [2] 99.4% | [3] 103% | [4] 121% | [5] 103% | [6] 86.3% | [20] 88.6% | [8] 92.4% | [9] 115% | [10] 102% | [11] 120% | [12] 86.9% | [13] 100% | [14] 98.3% | [15] 110% | [16] 109% | [17] 100% | [18] 102% | [19] 97.4%

N#Cc1c(-c2ccc(Cl)cc2)nc(NN=Cc2cccc(O)c2)nc1N1CCOCC1
inactive: [1] 100% | [2] 92.9% | [3] 86.3% | [4] 87.8% | [5] 77.9% | [6] 63.3% | [7] 72.7% | [8] 64.3% | [9] 85.7% | [10] 63.4% | [11] 45.1% | [12] 104% | [13] 95.9% | [14] 24.1% | [15] 81.9% | [16] 97.1% | [17] 67.8% | [18] 86.5% | [19] 66.6%

O=C1c2cccnc2C(=O)c2c1c(C(=O)NCCn1ccnc1)c1ccccn21
active: [1] 5.02% | [5] -41.3% | [20] -9.62% | [7] 1.78% | [9] -27.6% | [12] -68.8% | [17] 9.99% | [18] -29% | [19] 7.17%
inactive: [2] 51.5% | [3] 22.3% | [4] 14% | [8] 49% | [10] 29.9% | [11] 29.3% | [13] 13.6% | [14] 59.7% | [15] 23.6% | [16] 29.5%
